In PubChem BioAssay AID504607 (Sanford-Burnham Center for Chemical Genomics, 2011):
Hit rate of the full screen: of about 6,200 compounds, about 4,800 (77%) were called active. So high a share suggests a set chosen from earlier hits. A selection follows. Unmarked numbers belong to inactive results.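 How the source made its calls: active means mean inhibition at 8 µM reaching about 37%, which flags the compound as non-specific (limit read from the data); inactive means the rest.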

Experiment: luminescence decrease from intact luciferase reporter – cell-based, single concentration, SaOS-2, counter-screen for Mdm2/MdmX interaction inhibitor project, confirmation (AID 504607);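 further: p53-null SaOS-2 cells with luciferase driven by a doxycycline-inducible promoter; compound on cells about two nights before reading with doxycycline added after day one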
Details: SaOS-2 full-length luciferase counterscreen, at 8 µM, hits give high values

SMILES	inhibition
C=C(C)C(=O)O[C@H]1C/C(C)=C\C(=O)/C=C(\C)[C@H](O)[C@@H]2OC(=O)C(=C)[C@@H]21	51.4% (active)
Cc1cc(C(=O)COC(=O)CNC(=O)c2ccc(F)cc2)c(C)n1Cc1ccco1	98.9% (active)
O=C(c1[nH]ncc1-c1ccc(Cl)cc1)C1CO1 (stereo unspecified)	45.8% (active)
O=C(NCC1CCCO1)c1cc2c([nH]c3ccccc32)c(-c2ccc(F)cc2)n1 (stereo unspecified)	74.8% (active)
Cc1cccc(CS(=O)(=O)c2ncc(Cl)c(C(=O)Nc3ccc(F)cc3)n2)c1	51.2% (active)
COc1ccccc1N1CCN(C(=O)c2cc(=O)c3cc(C)cc(C)c3o2)CC1	101% (active)
CCN(CC)c1ccc(/C=N/NC(=O)c2cnccn2)c(O)c1	37.9% (active)
COc1ccc(C(=O)NC2CCCc3c2cnn3-c2cccc(C)c2C)c(OC)n1 (stereo unspecified)	54.8% (active)
CC(C)(C)Nc1nc(-c2ccccn2)nc2ccccc12	23.3%
C[C@@H](NC(=O)OC(C)(C)C)c1nnc(S(=O)(=O)Cc2ccccc2)o1	24.9%
Cc1cc(C(=O)COc2ccccc2[N+](=O)[O-])c(C)n1-c1cccc(S(=O)(=O)N2CCOCC2)c1	89.8% (active)
COc1ccc(C2=Nn3c(nnc3-c3ccccc3OC)SC2)cc1OC1CCCC1	68.2% (active)
CCOc1cc(C(=O)N2CCc3cc(OC)c(OC)cc3C2)ccc1OC(F)F	86.4% (active)
Nc1nc(CC(=O)CSc2ccc(Cl)cc2)nc(Nc2ccc(F)cc2)n1	29.2%
COc1cccc(-n2c(SCC(=O)NC3CCCCC3)nc3n[nH]c(C)c3c2=N)c1	66.3% (active)
COc1ccc(-c2n[nH]c(C)c2-c2ccc(OC)c(OC)c2)c(O)c1	53.7% (active)
Cc1nnc(NC(=O)Nc2ccc(Cl)c(Cl)c2)s1	33.4%
CCCCC(O)(CCCC)C(=O)NN(C(=O)CCl)c1ccccc1	34%
COc1ccc(OC)c(Nc2nc(-c3ccc(O)c(O)c3)cs2)c1	79.9% (active)
COc1cc(OC)c2c(-c3cccc(-c4cccc(N)c4)c3)cc(=O)oc2c1	50.1% (active)
CC(=O)Oc1c(C(=O)c2nnc(C)o2)c(=O)n(Cc2ccccc2)c2ccccc12	36.5% (active)
O=C(CSc1nc2ccccc2c(=O)[nH]1)Nc1nc(-c2ccc(Br)cc2)cs1	47.8% (active)
CC(=O)N1CCc2c(sc(NC(=O)CCS(=O)(=O)c3ccccc3)c2C#N)C1	57.3% (active)
COc1c(C)c2c(c(O)c1C/C=C(\C)CCC(=O)O)C(=O)OC2	22.9%
CCN(CC)S(=O)(=O)c1ccc(NC(=O)c2cccnc2Cl)c(NC(=O)c2cccnc2Cl)c1	43.5% (active)
CN(c1ccc2nc3ccccc3c(=O)n2n1)C1CCCCC1	27.7%
